TROY signal inh = inhibitors of TROY-driven NF-kB signaling, primary screen, Q293 LMP1-TROYcd cells, NF-kB luciferase, uHTS. Q293 LMP1-TROYcd NF-kB luciferase reporter, 4 h. 0.98% of 360,000 active. inhibition, % at 10 µM;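 active means compounds whose plate-normalised and pattern-corrected inhibition of the luciferase reporter signal at the single screening dose is 50% or more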
KKLEB cytotox = cytotoxicity in KKLEB CF airway cells, primary screen, cytotoxicity control for CF NF-kB inhibitor project, cell-based, uHTS, fluorescence assay plates | KKLEB CF airway cells viability, ATPlite luminescence, overnight; hits give low values; cells stimulated with P. aeruginosa culture filtrate | activity change (cytotoxicity), % at 5 µM | 0.36% of 360,000 active;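 active means corrected activity change at or below -50% at 5 µM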
TWEAK-Fn14 inh = inhibitors of TWEAK-Fn14 signaling, primary screen, luciferase reporter cells, uHTS. 2% of 360,000 active. inhibition, % at 10 µM. AID 1159606, 2016. TWEAK-stimulated Fn14 reporter cells, luciferase luminescence, 8 h; in the data active means inhibition above about 50%
CF NFkB block = inhibitors of PAF-induced NF-kB signaling, primary screen, cell-based, GFP fluorescence, uHTS; KKLEB NF-kB-GFP reporter, GFP fluorescence overnight; inhibition, % at 5 µM; 0.86% of 360,000 active;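 active means at least 50% inhibition at 5 µM, scaled per plate between neutral and stimulator controls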;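 further: PAF is a Pseudomonas aeruginosa culture filtrate used as stimulus; plate controls were PAF-stimulated DMSO wells for no effect and unstimulated DMSO wells for full effect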
Peg3 prom inh = Peg3 promoter-driven luciferase inhibitors, primary screen, cell-based, HeLa, luciferase luminescence; 1.7% of 360,000 active; AID 588405, 2011; inhibition, % at 20 µM; HeLa PEG-Prom luciferase reporter, overnight;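 active means inhibition of at least 50% at 20 µM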
HIF-2a inh = HIF-2a reporter inhibitors, primary screen, luminescence, 786-0 RCC cells; 786-0 RCC cells HIF-2a reporter, luciferase luminescence, overnight; 0.72% of 360,000 active; inhibition, % at 18.8 µM;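 active means inhibition of the luminescence signal of 40% or more relative to plate controls, in a single-dose primary screen at 18.75 µM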
An asterisk follows results filed as active; . = no result shown. Shown are actives, neighbours in structure and some others; about 4% of the full set was active somewhere.

SMILES	TROY signal inh	KKLEB cytotox	TWEAK-Fn14 inh	CF NFkB block	Peg3 prom inh	HIF-2a inh
CC(C)CCCCCCCCCCCCC(=O)NCC(=O)NC1C(C)OC(Nc2ncnc3nc[nH]c23)C(O)C1O (stereo not given)	77*	-17	97*	83*	100*	79*
COc1ccc2[nH]c(C(=O)N3CCC(CO)(Cc4cccc(C(F)(F)F)c4)CC3)c(C)c2c1	53*	-4	22	0	20	19
Brc1ccc(-c2cnc(-c3cccs3)o2)cc1	-11	-7	-18	-10	-300	-320
Cc1ccc(C(=O)/C=C/C(=O)c2ccc(C)cc2)cc1	-11	-67*	19	78*	112*	-34
COc1ccc(C(NC(=O)C2CCN(CCOc3ccc(Cl)cc3Cl)CC2)c2cccs2)cc1 (stereo not given)	51*	-18	-4	27	-1	-28
O=C(Nc1nc(-c2ccccc2)cs1)C1CCCN(S(=O)(=O)c2ccccc2)C1 (stereo not given)	46	10	88*	-24	46	10
O=C(CSc1ncnc2[nH]ncc12)Nc1nc(-c2ccc(F)c(F)c2)cs1	39	12	78*	6	43	-38
CCC(=O)NC(=S)Nc1ccccc1C(F)(F)F	5	-2	-2	-8	-7	-3
CCCCCCCCN1[C@@H](CC(=O)OCC)c2ccc(C(F)(F)F)cc2S1(=O)=O	3	9	-10	20	-2	14
Cc1cc(C(N)=O)c2ccccc2n1	-23	10	0	8	13	12
Cc1ccc2c(c1)c1c3n2CCN(CC(O)CNC(C)C)C3CCC1 (stereo not given)	-9	-14	8	10	72*	-9
O=C(Nc1nnc(-c2ccncc2)s1)Nc1ccccc1F	-28	8	18	25	-140	-161
COc1ccc(C(=O)NC(C(=O)NCc2ccccn2)C(C)C)cc1 (stereo not given)	-10	7	1	6	1	11
Cc1cc(C)c(CN2CCC(n3nccc3NC(=O)C3CCCC3)CC2)cc1C	-1	-4	17	-3	-5	16
CCN(CC)C(=O)c1[nH]cnc1C(=O)NCCCCCNC(=O)OC(C)(C)C	-2	5	-4	-28	12	-1
Clc1ccc(-c2nc3nc4ccccc4nc3n2Cc2ccco2)cc1	-5	8	59*	-2	-198	-165
CC(C)C(=O)Nc1cccc(NC(=O)c2ccc(Cl)cc2Cl)c1	56*	-10	0	0	-34	-16
CC[C@]12c3[nH]c4ccc(Cl)cc4c3CCN1C(=O)[C@@H](CC(=O)NCc1cccc(C(F)(F)F)c1)C[C@@H]2C(=O)N1CCN(C(=O)C2CC2)CC1	31	0	15	-14	52*	-3
CCCCOc1ccc(N=Cc2ccc[nH]2)cc1	73*	-2	67*	-6	-2	13
O=C(Nc1cccc(C(=O)Nc2cccc(C(F)(F)F)c2)c1)c1ccc(=O)[nH]c1	5	1	16	-1	1	18
COC(=O)NC(=C(Cl)Cl)S(=O)(=O)c1ccccc1	0	-2	69*	34	47	-15
Cc1ccc(-n2c3nc(=O)[nH]c(=O)c-3cc3cc([N+](=O)[O-])ccc32)cc1C	-1	-15	-22	-3	74*	29
CCCCCC[n+]1ccccc1/C=C/c1ccc(N(C)C)cc1	56*	-23	50*	-228	31	-80
O=C(CSCc1cccc(Br)c1)N=Nc1c(O)[nH]c2ccccc12	7	2	-15	11	9	-17
CSCCC(NC(=O)c1ccccc1C)C(=O)O (stereo not given)	14	7	1	-4	3	9
SMILES	TROY signal inh	KKLEB cytotox	TWEAK-Fn14 inh	CF NFkB block	Peg3 prom inh	HIF-2a inh
O=C(NC(NC(=S)Nc1cccc(C(=O)O)c1)C(Cl)(Cl)Cl)OCc1ccccc1 (stereo not given)	-3	9	11	8	13	26
Cc1cc(C(=O)CSc2nnc(-c3ccc4c(c3)OCO4)o2)c(C)n1-c1ccc(F)cc1	13	-4	65*	12	-2	22
Cc1ccc(-c2nnc(N3CC(C)OC(C)C3)c3ccccc23)cc1 (stereo not given)	0	20	2	-1	8	18
COc1cc(N=c2c([N+](=O)[O-])nn(-c3ccc4c(c3)OCCO4)n2O)cc(OC)c1	53*	12	41	18	-192	-88
COc1ccccc1Nc1nnc(SCC2CCCCO2)s1 (stereo not given)	29	-26	65*	14	-102	-133
Clc1ccccc1-c1nnc2sc(CCc3ccccc3)nn12	-17	10	8	5	1	7
Cc1cccc(C)c1NC(=O)C1c2ccccc2OCC(=O)N1CCc1c[nH]c2ccccc12 (stereo not given)	-14	.	-9	.	.	12
O=C(O)c1ccc2c(=O)[nH]c(CN3CCOCC3)nc2c1	21	-5	8	-4	1	10
c1coc(-c2nnc(-c3cccs3)o2)c1	-46	-5	-11	-3	-147	-164
CSc1nc2ccc(NC(=O)c3ccccn3)cc2s1	26	-39	72*	-4	-91	-32
Cc1ccccc1OCCC(=O)N(CC(=O)Nc1ccccc1C(F)(F)F)Cc1ccco1	-19	-3	-13	-5	16	14
O=C(CSc1nnc2nnc3ccccc3n12)N1CCOCC1	68*	5	64*	-35	1	-7
COc1ccc(OCCC(=O)OCC(=O)Nc2ccc(Br)cc2)cc1	16	6	-14	-6	-1	13
Cc1ccc(SCCCn2cncn2)cc1	-11	-3	-4	-9	-1	-10
CCCCn1nnnc1SCC(=O)NCc1ccco1	5	4	3	7	21	11
COC(=O)c1ccc(COc2ccccc2/C=C(\C#N)C(=O)Nc2c(C)cc(C)cc2C)cc1	20	-20	68*	23	75*	2
COc1ccccc1C1CCN(c2ccc(CO)cc2[N+](=O)[O-])CC1	-23	-4	7	-10	-8	3
O=C(CC1CCCCC1)N1CCC(c2nc(-c3ccc(S(=O)(=O)N4CCCC4)cc3)no2)CC1	30	-18	41	31	36	19
Cc1cc(Cn2nc(-c3ccccc3C)cc2C(=O)O)on1	-4	-17	-11	-13	4	2
CCOC(=O)CN1C(=O)S/C(=C/c2cccc([N+](=O)[O-])c2O)C1=O	25	12	-23	-4	-7	-41
O=C(CN1C(=O)/C(=C2\SC(=S)N(C3CCS(=O)(=O)C3)C2=O)c2ccccc21)Nc1ccccc1 (stereo not given)	12	-6	36	53*	-1	5
Oc1ccc(-c2n[nH]c(C(F)(F)F)c2-c2ccccc2)c(O)c1	31	-20	56*	6	12	12

Screening results (PubChem BioAssay)
